Data: PubChem BioAssay (Tox21)
Values without a mark were called inactive. Active and inactive are the calls of the source. Calls come from the whole dose curve; as a rule, active = well fitted curve in the direction sought with a large enough effect in the repeat runs; inconclusive = weak or mixed curves; inactive = flat fitted curve, though single readings scatter.

Test: qHTS assay to test for compound auto fluorescence at 590 nm (red) in HepG2 cell free culture (AID 720684)
Settings: cell-free medium autofluorescence, red 540/590 nm; series mostly up to 91.3 µM; fluorescence, % of Rose Bengal: at the top concentration
Excerpt: U.S. Tox21 Program National Center for Advancing Translational Sciences [NCATS] NIH Chemical Genomics Center [NCGC] U.S. Environmental Protection Agency [EPA] National Institutes of Environmental Health Sciences [NIEHS] National Toxicology Program [NTP] U.S. Food and Drug Administration [FDA] Tox21 Assay Overview: Compound auto fluorescence often interferes with screening of the compound library against various biological targets and signaling pathways. Some of these compounds may have fluorophoric properties. Such properties may interfere with the assay outputs resulting in false positives and/or negatives. To decrease such complications and ensure the compound activities are relevant in terms of biological response, the Tox21 10K compound library was screened for auto fluorescence. From the fluorophores used as reporter signals in our screening assays, the auto fluorescence equivalencies of compounds against three fluorophores have been evaluated: Triamterene, Fluorescein and Rose Bengal sodium for blue, green and red fluorescence, respectively. The fluorescence intensities were measured using Excitation/Emission wavelengths at 405/460nm, 485/535nm and 540/590nm for blue, green and red labels, respectively. This assay includes the red fluorescence data.
Tox21 Assay Protocol Summary: 5 uL of culture medium (MEM containing 10% FBS) per well was dispensed into black wall/clear bottom 1536-well plates using a Multidrop Combi Dispenser (ThermoFisher Scientific, Waltham, MA). After 23 nL compound or DMSO vehicle was transferred into assay plate by a pintool work station (Kalypsys, San Diego, CA), fluorescence intensities in the assay plates were measured by an Envision (PerkinElmer, Shelton, CT) plate reader using three labels for measuring blue, green and red fluorescence at […] 460, 535 and 590nm respectively.
% is set by controls: 0 for no effect and ±100 for the full control effect.

| SMILES | fluorescence, % of Rose Bengal | outcome |
| --- | --- | --- |
| O=C(O)CN1C(=O)c2cccc3cccc(c23)C1=O | -0.23% [at 46 µM] |  |
| COc1ccc(-n2nc(C(F)F)cc2-c2ccc(S(C)=O)cc2)cc1 (stereo not given) | -0.178% |  |
| O=CNNC=O | -0.0185% [at 95.7 µM] |  |
| CC(C)(C)C(O)/C=C/c1ccc2c(c1)OCO2 (stereo not given) | -0.0333% [at 46 µM] |  |
| COc1cc(NC(C)CCCN)c2ncccc2c1 (stereo not given) | 0.347% [at 18.6 µM] |  |
| Cc1ccc(N(CCO)CCO)cc1 | -0.126% |  |
| CNc1c2c(nn1C)CCCC2 | -0.173% [at 46 µM] |  |
| CC(CN(CCN(CC(C)OCCO)CC(C)OCCO)CC(C)OCCO)OCCO (stereo not given) | -0.121% [at 95.7 µM] |  |
| SCCc1cnccn1 | 0.0735% |  |
| Cc1cc([N+](=O)[O-])ccc1N | 0.0197% |  |
| COc1cc(S(=O)(=O)Nc2ccccc2)c(OC)cc1N | -0.0265% |  |
| CSCC[C@H](NC(=O)[C@H](Cc1c[nH]c2ccccc12)NC(=O)CCNC(=O)OC(C)(C)C)C(=O)N[C@@H](CC(=O)O)C(=O)N[C@@H](Cc1ccccc1)C(N)=O | -0.0186% [at 46 µM] |  |
| CC(C)OC(=O)c1ccccc1C(=O)OC(C)C | -0.0761% |  |
| CCO[Si](C)(CCCOCC1CO1)OCC (stereo not given) | 0.171% |  |
| CC(C)C1CCC(C(=O)N[C@H](Cc2ccccc2)C(=O)O)CC1 (stereo not given in full) | 0.238% [at 46 µM] |  |
| Cc1ccc2nc(N)[nH]c(=O)c2c1Sc1ccncc1 | 0.419% [at 46 µM] |  |
| OCC(CO)n1cnc(-c2ccc(F)cc2)c1-c1ccnc(Oc2ccccc2)n1 | 0.0752% |  |
| COc1ccc(/C=C/C(=O)c2ccc(OC)cc2OC)cc1 | 0.0099% [at 46 µM] |  |
| O=C(Nc1ccc(C(=O)O)c(O)c1)c1ccccc1 | 0.191% [at 46 µM] |  |
| CSSc1ccoc1C | 0.0982% |  |

| SMILES | fluorescence, % of Rose Bengal | outcome |
| --- | --- | --- |
| CCN(CC)c1cccc(O)c1 | 0.673% [at 95.7 µM] |  |
| CC(C)COC(=O)c1ccc(O)cc1 | -0.0283% |  |
| CC1CCC(C(C)CS)CC1S (stereo not given) | 0.111% |  |
| COc1cc(NCc2ccc3nc(N)nc(N)c3c2C)cc(OC)c1OC | 0.0198% [at 46 µM] |  |
| NC(=O)CCCCC(N)=O | -0.0175% |  |
| CC(C)(O)CCc1ccccc1 | 0.0131% |  |
| COc1ccc(C)cc1 | -0.302% |  |
| Cc1ccc(N(CC2=NCCN2)c2cccc(O)c2)cc1 | 0.0099% [at 46 µM] |  |
| CC(C)(C)CCCCCCOC(=O)c1ccccc1C(=O)OCCCCCCC(C)(C)C | -0.4% |  |
| Cc1ccc(NC(=O)N(C)C)cc1NC(=O)N(C)C | 0.0902% |  |
| CCOC(=O)C(C)O (stereo not given) | -0.195% [at 95.7 µM] |  |
| CC[C@H]1OC(=O)[C@H](C)[C@@H](O[C@H]2C[C@@](C)(OC)[C@@H](O)[C@H](C)O2)[C@H](C)[C@@H](O[C@@H]2O[C@H](C)C[C@H](N(C)C)[C@H]2O)[C@](C)(O)C[C@@H](C)C(=O)[C@H](C)[C@@H](O)[C@]1(C)O |  | inactive |
| CCC(CO)(CO)CO | 0.0569% [at 95.7 µM] |  |
| O=C1OC[C@H](Cc2cccc(O)c2)[C@H]1Cc1cccc(O)c1 | 0.0473% [at 46 µM] |  |
| Cc1ccc2c(c1)CCCN2 | -0.539% |  |
| Cc1cccc(C)c1NC(=O)c1cc(S(N)(=O)=O)c(Cl)cc1O | -0.174% [at 46 µM] |  |
| CC(C)(C)NCC(O)COc1cccc2c1C[C@H](O)[C@H](O)C2 (stereo not given in full) | -0.334% [at 18.6 µM] |  |
| O=c1[nH]c2cc(C(F)(F)F)c(N3CCOCC3)cc2n(CP(=O)(O)O)c1=O | 0.014% [at 46 µM] |  |
| c1ccc2sc(SSc3nc4ccccc4s3)nc2c1 | 0.0186% [at 46 µM] |  |
| Cc1ccc2c(c1[N+](=O)[O-])C(=O)c1ccccc1C2=O | -0.012% [at 46 µM] |  |
